Compound activity as filed in PubChem.
Sampled rows, rich in hits. Any-hit rate of the full collection: about 0.9%.
RECQ1 helicase – qHTS Assay for Inhibitors of RecQ-Like Dna Helicase 1 (RECQ1) | ATP-dependent DNA helicase Q1 (Homo sapiens), P46063 | RECQ1 DNA unwinding, red fluorescence kinetic read | Potency, µM (top dose mostly 57.3 µM), without a hit: top-dose activity, negative = inhibition, most hits filed as inhibitors | 240,000 compounds, 0.54% hits | AID 2549, 2010;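 further: plate controls were vehicle for no effect and no enzyme for full effect; nearly all actives have a fitted effect of over 30% in size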
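RECQ1T1 50 nM; forked duplex (20 bp + 30-nt ss tails) 200 nM, ATP 2 mM final; pH 8.0, 2 mM MgCl2, 2.5 ug/ml poly(dI-dC); 15 min compound preincubation; discontinuous kinetic read over 2 h at RT.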
RGS12 GoLoco inh – qHTS Assay for Inhibitors of RGS12 GoLoco Motif Activity (Red Fluorophore); Gai1:RGS12 GoLoco peptide FP, rhodamine, 10 min; 230,000 compounds, 0.44% hits; AID 880, 2007; Guanine nucleotide-binding protein G(i) subunit alpha-1 (Homo sapiens), P63096; Potency, µM (doses to about 61.6 µM), for inactives: at the top dose activity, negative = inhibition, hits mostly inhibitors; active means well fitted inhibition curve with a large enough effect, not every such curve was filed as active; inactive means no such curve, though single readings can be large or run the other way; further: nearly all actives have a fitted effect of over 30% in size
Target sequence (P63096 whole entry, looked up): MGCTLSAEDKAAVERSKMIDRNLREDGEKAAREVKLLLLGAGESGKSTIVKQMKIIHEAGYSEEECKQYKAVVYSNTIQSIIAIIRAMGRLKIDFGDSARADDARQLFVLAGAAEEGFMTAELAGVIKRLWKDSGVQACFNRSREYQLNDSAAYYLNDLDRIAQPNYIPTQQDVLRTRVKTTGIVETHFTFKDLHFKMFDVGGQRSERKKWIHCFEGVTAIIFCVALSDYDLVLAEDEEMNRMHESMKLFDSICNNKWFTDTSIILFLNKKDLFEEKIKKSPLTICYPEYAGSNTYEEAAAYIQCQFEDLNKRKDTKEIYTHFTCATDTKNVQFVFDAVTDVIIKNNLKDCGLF
APE1 inh – qHTS Assay for Inhibitors of the Human Apurinic/apyrimidinic Endonuclease 1 (APE1) | DNA repair nuclease/redox regulator APEX1 (Homo sapiens), P27695 | recombinant APE1, TAMRA/BHQ-2 abasic DNA cleavage fluorescence | Potency, µM (titrated, usually from 65.8 µM), without a hit: top-dose activity change, negative = inhibition, actives largely listed as inhibitors | AID 2517, 2012 | 350,000 compounds, 0.35% hits;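 further: plate controls were vehicle for no effect and reference inhibitor for full effect; nearly all actives have a fitted effect of over 55% in size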
Target sequence (P27695 whole entry, looked up): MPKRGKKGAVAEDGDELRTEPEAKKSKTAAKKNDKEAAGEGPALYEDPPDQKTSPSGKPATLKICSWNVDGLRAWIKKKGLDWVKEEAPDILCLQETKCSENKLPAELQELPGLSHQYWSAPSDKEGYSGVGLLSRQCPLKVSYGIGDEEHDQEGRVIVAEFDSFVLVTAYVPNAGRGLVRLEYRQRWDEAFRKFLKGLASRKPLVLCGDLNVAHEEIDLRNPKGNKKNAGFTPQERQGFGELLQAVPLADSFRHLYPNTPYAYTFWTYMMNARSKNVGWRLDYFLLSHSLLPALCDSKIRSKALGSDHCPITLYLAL
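Kinetic fluorescence read (525 ex/598 em nm, three reads 60 s apart) of AP-site incision; signal = third minus first read. Enzyme 0.75 nM, dual-labelled THF duplex 50 nM, compound preincubation 15 min RT.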
TRb-SRC2 inh – qHTS for Inhibitors of the Interaction of Thyroid Hormone Receptor and Steroid Receptor Coregulator 2 | Thyroid hormone receptor beta (Homo sapiens), P10828 | TRbeta-SRC2 peptide binding, fluorescence polarization; receptor liganded with 1 µM T3 | Potency, µM (doses to about 106 µM), inactives show at the highest dose activity change, negative = inhibition, usual class: inhibitors | 280,000 compounds, 0.065% hits | AID 1469, 2008;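 further: plate controls were bound peptide for no effect and peptide without receptor for full effect; nearly all actives have a fitted effect of over 50% in size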
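Polarization signal, normalized between peptide-alone and full complex controls, measured compound effects on T3-liganded human TRb LBD (0.6 uM) binding 20 nM Texas Red SRC2 peptide after 5 hr.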
BLM inh-1 – qHTS Assay for Inhibitors of Bloom's syndrome helicase (BLM); 350,000 compounds, 0.2% hits; recombinant BLM DNA unwinding, fluorescence dequenching; Potency, µM (top dose mostly 56.1 µM), for inactives: at the highest dose activity change, negative = inhibition, hits mostly inhibitors;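 further: plate controls were vehicle for no effect and no enzyme for full effect; nearly all actives have a fitted effect of over 35% in size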
TR SRC2 fluor cs – Total Fluorescence Counterscreen for Inhibitors of the Interaction of Thyroid Hormone Receptor and Steroid Receptor Coregulator 2; Potency, µM (top dose mostly 106 µM), for inactives: at the top dose fluorescence change, negative = quenching; 280,000 compounds, 0.29% hits; TRb/SRC2 Texas Red total fluorescence interference; AID 1479, 2009; active means well fitted curve in either direction with a large enough effect; inconclusive means small, poorly fitted or top-dose-only effect
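Human TRb ligand-binding domain at 0.6 uM with 20 nM Texas Red SRC2 peptide in Tris buffer containing 1 uM T3 and 5% DMSO, incubated with compound 5 h at ambient temperature. Total fluorescence (555/632 nm) calculated as parallel + 2 × perpendicular.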
BLM inh-2 – qHTS Confirmation Assay for Inhibitors of Bloom's syndrome helicase (BLM); Potency, µM, without a hit: max response, negative = inhibition, hits mostly inhibitors; shares compounds with BLM inh-1; 220 compounds, 40% hits; AID 2585, 2010; BLM DNA unwinding, fluorescence quenching, biochemical;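 further: strand separation dequenches TAMRA so unwinding raises red fluorescence; series mostly up to about 69 µM; nearly all actives have a fitted effect of over 45% in size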
* hit, by the source's call; i = inactive; u = inconclusive; x = no result given; [ ] = remark or other dose. Unless noted, the call rests on the fitted dose curve; in most records, active means well fitted curve in the direction sought with a large enough effect; inconclusive means small, poorly fitted or top-dose-only effect, or another doubt; inactive means no such curve, though single readings can be large; an effect the other way counts as inactive or inconclusive. Unless noted, on the % scale 0 is the no-effect control and ±100 the full control effect; potency means the concentration at half of the fitted maximal effect.

SMILES	RECQ1 helicase	RGS12 GoLoco inh	APE1 inh	TRb-SRC2 inh	BLM inh-1	TR SRC2 fluor cs	BLM inh-2
COc1ccc(OC)c(NC(=O)COC(=O)c2cc3c(s2)CCC3)c1	u	10%	12%	3%	16µM*	u	18µM*
CS(C)=O	x	x	x	-1%[1.3e+05 µM]	x	2%[1.3e+05 µM]	x
Cn1c(=O)n(-c2ccc3c(c2)OCO3)c2nc(-c3ccccc3)nc(C(N)=O)c21	x	x	x	4%	-13%	-4%	x
CCOc1ccc(N(CC)S(=O)(=O)N2CCCC(C(=O)Nc3ccc(OC)c(Cl)c3)C2)cc1 (stereo unspecified)	x	x	x	8%	-11%	-2%	x
NC(N)=NCCC[C@H](N)C(=O)N1CCC[C@H]1C(=O)N1CCC[C@H]1C(=O)NCC(=O)N[C@@H](Cc1ccccc1)C(=O)N[C@@H](CO)C(=O)N1CCC[C@H]1C(=O)N[C@@H](Cc1ccccc1)C(=O)O	-2%	x	-6%	11%	1%	-1%	x
O=C(/C=C/c1ccccc1Cl)Nc1ccc2c(c1)C(=O)NC2=O	-23%	61%	13µM*	18%	32µM*	-17%	u
COc1ccc(C)c2sc(N(Cc3cccnc3)C(=O)COc3ccccc3)nc12	x	x	x	-1%	-6%	0%	x
CCN(CC)CC[n+]1ccc2c(C)c3[nH]c4ccc(O)cc4c3c(C)c2c1	x	0%[14.2 µM]	x	x	x	x	x
N#Cc1c(SCC(=O)Nc2nncs2)sc2c(O)cc(=O)[nH]c12	x	x	-92%	x	11µM*	x	u
N#C/C(=C\c1ccc(OC(=O)c2cccs2)cc1)c1nc2ccccc2[nH]1	7%	-7%	7%	5%	20µM*	-3%	-8%
C=C1C(=O)O[C@H]2[C@H]1CC/C(C)=C\CC[C@@]1(C)O[C@@H]21	x	x	2%[21 µM]	x	x	x	x
Cc1ccc(C(=O)N/N=C/c2cn(Cc3ccccc3)c3ccccc23)cn1	-8%	12%	13%	-2%	-8%	-3%	x
COc1cccc(=O)c2c(C)n(CC(=O)c3ccccc3)c(C)c12	-18%	40%	-3%	4%	25µM*	-1%	4%
Cn1c(SCC(=O)c2cc(Cl)c(Cl)s2)nnc1-c1ccco1	-6%	-4%	2%	-3%	13µM*	1%	u
COc1cc(Cl)c(C)cc1NC(=O)CSc1ncc(S(=O)(=O)c2ccc(C(C)(C)C)cc2)c(=O)[nH]1	x	x	x	12%	16µM*	u	23µM*
COc1ccc(C(=O)Nc2nnc(SCc3cc(=O)c4cc(C)cc(C)c4[nH]3)s2)cc1	x	x	x	1%	20µM*	-3%	18µM*
Cc1ccc(NC2=CC(=O)c3sc(C)nc3C2=O)cc1	-3%	x	u	u	7.9µM*	-18%	20µM*
C=CCSc1nc(=O)n2ccccc2n1	-2%	-5%	-2%	-4%	-4%	-1%	x
O=C(CSc1ccc(-c2ccco2)nn1)c1ccccc1	-5%	0%	0%	-2%	25µM*	-5%	-6%
CO/N=C(\C(=O)N[C@@H]1C(=O)N2C(C(=O)OCOC(=O)C(C)(C)C)=C(/C=C\c3scnc3C)CS[C@H]12)c1csc(N)n1	x	x	-3%	x	x	x	x
O=C(O)c1cccc(-c2ccc3c(c2)OCO3)c1	x	x	11%	x	-4%	x	x
Cc1cc(=O)[nH]c2c(N=Nc3ccc(O)cc3)c(N)nn12	i	17%	u	8%[53 µM]	16µM*	-20%[53 µM]	u
FC(F)(F)c1cc(Oc2ccccc2Cl)nc(-c2ccccn2)n1	-5%	-1%	3%	-2%	4.5µM*	1%	4.1µM*
CCCOc1ccc(N2C(=O)CC(N(Cc3ccc(OC)cc3)C(=S)Nc3ccccc3)C2=O)cc1 (stereo unspecified)	-2%	-8%	4%	9%	-1%	7%	x
CN(C)[C@H]1C(=O)C(C(=O)NCN2CCCC2)=C(O)[C@]2(O)C(=O)C3=C(O)c4c(O)cccc4[C@](C)(O)[C@H]3C[C@H]12	x	-4%[14.2 µM]	x	u	14µM*	14µM*[quencher]	20µM*
SMILES	RECQ1 helicase	RGS12 GoLoco inh	APE1 inh	TRb-SRC2 inh	BLM inh-1	TR SRC2 fluor cs	BLM inh-2
N#Cc1sc2nc(-c3ccccc3)cc(-c3ccco3)c2c1N	u	23%	u	10%	4µM*	-19%	4.1µM*
CC(C)c1nnc(NC(=O)Cc2cccs2)s1	i	5%	0%	-2%	5%	0%	x
O=C(CCN1C(=O)/C(=C\c2ccco2)SC1=S)Nc1ccc(C(=O)O)c(O)c1	x	x	u	x	-8%	x	x
CCN(CCO)c1nc(SC)nc2c1sc1nc(-c3ccco3)c3c(c12)CCC3	-5%	33%	u	-3%	10µM*	-7%	u
COC(=O)c1ccc(Cl)cc1NC(=O)Nc1nnc(N(C)Cc2ccccc2)s1	x	x	x	-4%	-9%	-1%	x
N#C/C(=C\c1c[nH]c2ccccc12)C(=O)NC1CC1	x	x	7%	x	0%	x	x
Cc1nc2ccccc2n1CCC(=O)O	-5%	11%	1%	-4%	3%	-1%	x
Fc1cc(F)c2nc(Nc3nc4cc5c(cc4s3)OCO5)sc2c1	u	7%	9%	24%	10µM*	35µM*[quencher]	u
Cl[Si](Cl)(c1ccccc1)c1ccccc1	x	x	x	0%[201 µM]	x	-1%[201 µM]	x
CC(C)(C)c1cc(C(C)(C)C)c(O)c(C(C)(C)C)c1	x	x	x	3%[201 µM]	x	3%[201 µM]	x
O=C(CSc1nnnn1-c1cccc2ccccc12)Nc1ccc(N2CCOCC2)c(Cl)c1	i	-5%	0%	-7%	-2%	0%	x
Nc1ccc(Nc2ccccc2N)cc1	0%	90%	-3%	6%	u	-3%	x
O=C(O)C1CSC(c2ccco2)N1 (stereo unspecified)	32µM*	-24%	14µM*	6%	25µM*	-6%	3%
COc1ccc(C(=O)C2CCCN(C(=O)CCc3scnc3C)C2)c(C)c1 (stereo unspecified)	0%	3%	24%	u	28µM*	-5%	2%
CCc1ccc(C(=O)c2cn(CC(=O)Nc3cccc(OC)c3)c3ccc(OC)cc3c2=O)cc1	x	x	28%	-1%	20µM*	-1%	20µM*
